High-throughput results deposited in PubChem by National Center for Advancing Translational Sciences (NCATS).
Compounds with a hit are over-represented: about 7.3% of the library has one in this group of screens.
HCV inh: qHTS Assay for Inhibitors of Hepatitis C Virus (HCV) | Potency, µM (top dose mostly 41.8 µM), for the others: at the top dose activity change, negative = inhibition, most hits filed as inhibitors | AID 651820, 2012 | hit rate 3.4% among 340,000 | Huh7.5.1 HCVcc-Cre infection, luciferase reporter, 44 h; note: potency is the fitted concentration of half-maximal effect
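Antiviral activity was scored by luciferase reporter output from cells infected with HCVcc-Cre (~0.5 moi) in presence of compound, 44 h infection period, cells seeded 1,000/well 4 h prior.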
AmpC no deterg: qHTS Inhibitors of AmpC Beta-Lactamase (assay without detergent) | AID 485341, 2010 | hit rate 0.52% among 330,000 | Potency, µM (doses to about 57.1 µM), for the others: at the highest dose activity change, negative = inhibition, usual class: inhibitors | P00811 | AmpC nitrocefin hydrolysis, absorbance 480 nm, 0.0001% Triton;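 note: potency is the fitted concentration of half-maximal effect; plate controls were no compound for no effect and no enzyme for full effect; nearly all actives have a fitted effect of over 20% in size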
Target sequence (P00811 whole entry, looked up): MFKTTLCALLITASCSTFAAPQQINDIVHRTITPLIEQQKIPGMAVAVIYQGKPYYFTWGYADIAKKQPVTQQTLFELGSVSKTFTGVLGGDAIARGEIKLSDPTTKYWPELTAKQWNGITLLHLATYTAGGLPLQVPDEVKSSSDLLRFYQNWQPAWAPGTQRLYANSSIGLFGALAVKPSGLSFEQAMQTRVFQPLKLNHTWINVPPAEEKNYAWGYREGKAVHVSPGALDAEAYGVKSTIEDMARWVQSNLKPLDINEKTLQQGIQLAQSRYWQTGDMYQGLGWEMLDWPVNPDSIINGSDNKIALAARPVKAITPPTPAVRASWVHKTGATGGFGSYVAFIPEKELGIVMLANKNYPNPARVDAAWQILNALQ
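20 mM phosphate pH 7.0 + 0.01% (detergent screen) or 0.0001% Triton X-100; 5.3 nM AmpC reagent; cpd preinc 15 min RT; nitrocefin (800 uM stock) to start; A480 q20 s × 4 min; Activity was normalised to no-enzyme and no-compound control wells.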
FMDV antiviral: High Throughput Screening for Foot and Mouth Disease Virus Antivirals | Potency, µM (titrated, usually from 57.9 µM), without a hit: at the top dose activity change, negative = inhibition, usual class: inhibitors | hit rate 1.2% among 410,000 | FMDV antiviral cell-based qHTS | AID 1159524, 2015; calls by dose curve; tested in HEK293T cells; note: read-out not given here; potency is the fitted concentration of half-maximal effect; nearly all actives have a fitted effect of over 45% in size
AmpC detergent: qHTS Inhibitors of AmpC Beta-Lactamase (assay with detergent). P00811. AmpC hydrolysis of nitrocefin, absorbance 480 nm, 0.01% Triton. Potency, µM (series often up to 114 µM), without a hit: at the top dose activity change, negative = inhibition, actives largely listed as inhibitors. hit rate 0.041% among 370,000;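 note: potency is the fitted concentration of half-maximal effect; 0% = no-compound wells and -100% = no-enzyme wells; nearly all actives have a fitted effect of over 25% in size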
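AmpC (5.3 nM in the dispensed reagent) in 20 mM phosphate pH 7.0 with 0.01% (detergent screen) or 0.0001% Triton X-100 was preincubated with compounds for 15 min at room temperature. Nitrocefin was then added from an 800 uM solution, and hydrolysis was followed at 480 nm.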
HCMV inh: qHTS Assay for inhibitors of the human cytomegalovirus (HCMV); HFF cells, HCMV-luciferase reporter, 72 h; stronger effect = lower value; activity change, negative = inhibition, % at 57.5 µM; hit rate 4.5% among 410,000; AID 1259415, 2018; in the data active = activity change below about -60%; inconclusive = no clear call, values can overlap the other calls; inactive = above about -39%
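Human foreskin fibroblasts infected with luciferase-reporter HCMV at MOI 1 PFU/cell, compounds at two doses. Luciferase measured 72 h post infection; normalized to buffer-only basal and Salinomycin (10uM) controls.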
* marks the source's active call; other numbers are inactive results; ? = inconclusive; . = not tested or not shown; [ ] = dose if it differs, or a comment. Unless noted, calls come from the whole dose curve; as a rule, active = well fitted curve in the direction sought with a large enough effect; inconclusive = small, poorly fitted or top-dose-only effect, or another doubt; inactive = no such curve, though single readings can be large; an effect the other way counts as inactive or inconclusive. Unless noted, % is set by controls: 0 for no effect and ±100 for the full control effect.

SMILES	HCV inh	AmpC no deterg	FMDV antiviral	AmpC detergent	HCMV inh
Cc1cccc(N2C(=O)N3[C@H](c4ccc(Br)cc4)[C@@H]4C(=O)N(C(C)(C)C)C(=O)[C@@H]4[C@]3(C)C2=O)c1	11%	143%	-17%	?	10
COCCNc1nc(SCc2ccccc2)nc2sc3c(c12)CCC3	?	25%	?	5%	-9
Cc1[nH]c2ccccc2c1/C=C/c1cc[n+](C)cc1	?	4%	-20%	?	-69*
CC1=C(C(=O)OC2CCCCCCC2)C(c2cccc(O)c2)NC(=O)N1 (stereo not drawn)	9%	-12%	?	?	43
COc1ccccc1C(=O)N[C@@H]1c2ccccc2C2(CCN(Cc3cccnc3)CC2)[C@H]1O	.	.	-6%	.	.
COc1cc(-c2ccc3ncc(-c4cccc(C(F)(F)F)c4)n3n2)cc(OC)c1OC	.	.	.	.	-95*
COc1ccc(-c2csc(NC(=S)NC(=O)c3ccc(S(=O)(=O)N(C)C)cc3)n2)cc1OC	?	-4%	-7%	-9%	?
O=C(NC1CCSc2ccccc21)c1c(F)cccc1Cl (stereo not drawn)	-3%	-23%	-8%	-8%	-6
Cc1cc(C)cc(C(=O)N(C)C2CCCN(Cc3ccccc3F)C2)c1 (stereo not drawn)	13µM*	59%	0%	-8%	8
CCC(C)c1ccc(NC(=O)C2CCN(c3ccc(C(F)(F)F)cn3)CC2)cc1 (stereo not drawn)	-13%	-24%	?	-2%	-60*
O=C1c2[nH]nc(-c3ccccc3O)c2C(c2ccc(Cl)cc2)N1CCc1ccccc1 (stereo not drawn)	.	.	?	9%	-95*
CCCC(=O)N1CCN(c2nc3ccccc3s2)CC1	?	4%	2%	-6%	?
O=C(O)CSCC(=O)Nc1ccc(Cl)cc1C(F)(F)F	4%	-14%	7%	4%	-2
COCCn1c(C)cc(C(=O)CSc2nnnn2C2CCCC2)c1C	-16%	1%	13µM*	-4%	?
COC(=O)[C@@H]1[C@@H](CO)[C@@H]2Cn3c(ccc(Br)c3=O)[C@H]1N2C(=O)c1ccncc1	.	.	.	.	-3
O=C(O)CC1(CC(=O)Nc2cccc(C(=O)O)c2)CCCC1	1%	-14%	3%	2%	-102*
Nc1[nH]c(C(=O)c2ccc(Br)cc2)c(-c2ccc3ccccc3c2)c1C(=O)NCCc1c[nH]c2ccccc12	.	.	.	.	2
CCOc1ccc(NC(=O)c2ccccn2)cc1	2%	-18%	3.2µM*	3%	?
CCCNC(=O)c1ccc(CN2CCc3ccccc3C2)cc1	-19%	-12%	0%	0%	20
COc1cccc(Nc2nc(C)nc3c2oc2ccccc23)c1	11µM*	-13%	-25%	-1%	32
CCOC(=O)/C=C/[C@H](CCCCOCc1ccccc1)NC(=O)C(F)(F)F	.	.	.	.	9
C=CCSc1n[nH]c(-c2ccccc2)n1	0%	-9%	22%	?	-89*
CCCC(NC(=O)CCl)c1ccccc1 (stereo not drawn)	?	-8%	?	11%	-72*
CCOc1ccc2nc(N3CCC(C(=O)N4CCN(c5ccccn5)CC4)CC3)sc2c1	6.3µM*	?	14µM*	?	.
Cc1nnc(N2CCCC(C(=O)NCc3ccc(OC(C)C)cc3)C2)c2nn(-c3ccccc3)c(C)c12 (stereo not drawn)	?	186%	-25%	-8%	-66*
SMILES	HCV inh	AmpC no deterg	FMDV antiviral	AmpC detergent	HCMV inh
CC1(C)CC(=O)C=C(c2ccc(-c3cnc4ccccc4c3)cc2)C1=O	.	.	-36%	.	-71*
CCc1ccc(NC(=O)C2CCN(S(=O)(=O)c3c(C)noc3/C=C\c3ccc(OC)cc3)CC2)cc1	.	.	?	3%	-32
COc1ccc(CNC(=O)Nc2nnc([C@@H]3C[C@H](O)[C@@H](CO)O3)s2)cc1	.	.	-5%	.	-83*
Cn1nc(C(F)(F)F)c(C#N)c1N1CCN(c2ccc(F)cc2)CC1	?	-8%	?	1%	-73*
CC(=O)c1c(N2CCN(c3ccc(F)cc3)CC2)nc(=S)n(Cc2ccccc2)c1C	?	39%	?	-8%	-68*
CCN(CC)CCCNc1ccc2ncn3c4ccc(O)cc4c(=O)c1c23	?	.	?	.	-90*
Cc1cccn2c(/C=N/OCc3cccc(F)c3)c(-c3ccc(Cl)cc3)nc12	6%	-22%	-22%	-6%	4
CCC(C)[C@H](NC(=O)[C@@H]1CSC2c3ccccc3C(=O)N21)C(=O)NCc1ccco1 (stereo partly drawn)	6%	-6%	-10%	-5%	-21
CCOc1ccc(N(C(C)C(=O)NCCSc2ccc(Cl)cc2)S(C)(=O)=O)cc1 (stereo not drawn)	.	.	-2%	2%	-11
Nc1nc(-c2ccccc2)cc(-c2ccccc2O)n1	1%	-26%	.	3%	-96*
C[N+](C)(C)CCCCCCCCCC[N+](C)(C)C	0%[8.37 µM]	-6%	-18%	-13%	-12
Cc1cccc(OCc2nnc(SCC(=O)N(c3ccccc3)C3CCS(=O)(=O)C3)o2)c1 (stereo not drawn)	?	59%	?	6%	-29
CSc1ccc(Cl)c(C(=O)OCC(=O)N2CCN(c3ccccc3)CC2)c1	?	1%	-24%	0%	?
Cc1cc(C)n(S(=O)(=O)c2ccccc2[N+](=O)[O-])n1	4%	-14%	-21%	?	-60*
O=C(Nc1cc(Cl)ccc1N1CCOCC1)c1ccc(Br)o1	5%	-13%	-5%	11%	.
O=C(COc1ccc(-n2ccnc2)cc1)Nc1cccc(Cl)c1	?	-6%	?	0%	-64*
CC1=CC=CC2=NC(=O)CC(C)(C(=O)N(CC(=O)NC3CCCC3)c3ccc(F)cc3)N12 (stereo not drawn)	-20%	1%	-1%	1%	-82*
Cc1cc(OCCN2CCCCC2)nc2ccccc12	?	-4%	-27%	3%	-5
Cc1cccc(OCC(=O)N2CCN(C(=O)c3ccc([N+](=O)[O-])cc3)CC2)c1	-7%	3%	-16%	-5%	-61*
Cc1ccc(-c2nc(CS(=O)CC(=O)N3CCN(c4ccc(Cl)cc4)CC3)c(C)o2)cc1 (stereo not drawn)	.	.	-24%	8%	-71*
CCc1nnc(NC(=O)c2ccncc2)s1	-8%	-3%	26%	-14%	10
O=C(c1nn2c(C(F)(F)F)cc(-c3cccs3)nc2c1Br)N1CCCc2ccccc21	?	-25%	21%	?	-15
